Reference: PubChem BioAssay (EPA / NIEHS)
Values joined by “and” are separate entries in the source; they are usually repeats but may differ in a detail not shown here. Equal values may be shown once. The source holds several records for some structures; these can differ, active in one and inactive in another. Active and inactive are the calls of the source. The calls were made as follows: active = hit-call score of the fitted dose curve at least 0.9, where 1 is the maximum; inactive = score below 0.9.

Experiments:
[1] = read-out: Epidermal growth factor receptor (EGFR), EGFR (gene 1956); assay: BSK_hDFCGF_EGFR: BioMAP Diversity Plus: hDFCGF Assay for Epidermal growth factor receptor (EGFR) Biomarker Activity (AID 2283057); details: primary human foreskin fibroblasts; actives raise or lower the signal
How it was run: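 Cell-based multiplexed assay in primary human foreskin fibroblasts. EGFR is read by ELISA 24 h after treatment and compared with DMSO controls.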

[2] = read-out: Interleukin-8 (IL8), CXCL8 (gene 3576); assay: BSK_hDFCGF_IL8: BioMAP Diversity Plus: hDFCGF Assay for Interleukin-8 (IL8) Biomarker Activity (AID 2283058); details: primary human foreskin fibroblasts; actives raise or lower the signal
How it was run: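 IL-8 levels read by ELISA at 24 hours after dosing human skin fibroblast cultures. Parallel SRB staining assessed overt cytotoxicity, and gain or loss of signal was fitted against DMSO control.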

[3] = BSK_hDFCGF_Proliferation: Cell Proliferation Assessment in the BioMAP Diversity Plus: hDFCGF Assay (AID 2283059); details: primary human foreskin fibroblasts;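 also: curves fitted for both rise and fall of signal versus DMSO baseline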
How it was run: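 This proliferation readout used SRB total-protein staining of human foreskin fibroblasts […], normalized to DMSO with bidirectional curve fitting.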

[4] = BSK_hDFCGF_SRB: Viability Assessment in the BioMAP Diversity Plus: hDFCGF Assay (AID 2283061); details: primary human foreskin fibroblasts;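 also: cells exposed to compound for 24 h before the read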
How it was run: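 Viability was read as total protein: after 10% TCA fixation, wells were stained with 0.1% sulforhodamine B and read at 560 nm. Primary human foreskin fibroblasts were dosed for 24 h, with bidirectional fitting versus DMSO.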

[5] = read-out: TIMP metallopeptidase inhibitor 1 (TIMP1), TIMP1 (gene 7076); assay: BSK_hDFCGF_TIMP1: BioMAP Diversity Plus: hDFCGF Assay for TIMP metallopeptidase inhibitor 1 (TIMP1) Biomarker Activity (AID 2283062); details: primary human foreskin fibroblasts; actives raise or lower the signal
How it was run: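 TIMP-1 measured by ELISA 24 h after chemical dosing of primary human skin fibroblasts, with gain or loss fitted relative to DMSO. Parallel SRB staining (560 nm) monitored overt cytotoxicity.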

[6] = read-out: Monokine induced gamma interferon (MIG), CXCL9 (gene 4283); assay: BSK_hDFCGF_MIG: BioMAP Diversity Plus: hDFCGF Assay for Monokine induced gamma interferon (MIG) Biomarker Activity (AID 2283063); details: primary human foreskin fibroblasts; actives raise or lower the signal
How it was run: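 Human primary foreskin fibroblasts in the hDFCGF system, exposed to test chemical for 24 h; MIG measured by ELISA. Bidirectional curve fitting against DMSO negative control as activity baseline.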

[7] = read-out: Matrix Metallopeptidase 1 (MMP1), MMP1 (gene 4312); assay: BSK_hDFCGF_MMP1: BioMAP Diversity Plus: hDFCGF Assay for Matrix Metallopeptidase 1 (MMP1) Biomarker Activity (AID 2283064); details: primary human foreskin fibroblasts; actives raise or lower the signal
How it was run: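 Human foreskin fibroblasts exposed to chemical for 24 h; MMP1 detected by ELISA, with DMSO as baseline for bidirectional fitting.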

[8] = read-out: Vascular cell adhesion molecule 1 (VCAM1), VCAM1 (gene 7412); assay: BSK_hDFCGF_VCAM1: BioMAP Diversity Plus: hDFCGF Assay for Vascular cell adhesion molecule 1 (VCAM1) Biomarker Activity (AID 2283065); details: primary human foreskin fibroblasts; actives raise or lower the signal;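 as to AC50: VCAM-1 protein level quantified by ELISA after 24 h chemical exposure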
How it was run: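 ELISA readout of VCAM-1 on human dermal fibroblast primary cultures, 24 h after chemical exposure. Gain or loss of signal fitted in both directions against DMSO baseline.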

[9] = read-out: Plasminogen activator inhibitor-1 (PAI1), SERPINE1 (gene 5054); assay: BSK_hDFCGF_PAI1: BioMAP Diversity Plus: hDFCGF Assay for Plasminogen activator inhibitor-1 (PAI1) Biomarker Activity (AID 2283066); details: primary human foreskin fibroblasts; actives raise or lower the signal
How it was run: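 Human skin fibroblast cultures receive chemical for 24 h before PAI-1 is measured by ELISA; signal changes are fitted bidirectionally against DMSO-treated wells.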

[10] = read-out: Interferon-gamma inducible Protein 10 (IP10), CXCL10 (gene 3627); assay: BSK_KF3CT_IP10: BioMAP Diversity Plus: KF3CT Assay for Interferon-gamma inducible Protein 10 (IP10) Biomarker Activity (AID 2283068); details: primary human keratinocytes with fibroblasts; actives raise or lower the signal
How it was run: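 Signal is secreted/surface IP-10 by ELISA in a human primary skin co-culture of keratinocytes and foreskin fibroblasts, taken 24 h post-dosing; DMSO served as negative control.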

[11] = BSK_KF3CT_SRB: Viability Assessment in the BioMAP Diversity Plus: KF3CT Assay (AID 2283069); details: primary human keratinocytes with fibroblasts;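 also: read 24 h after compound addition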
How it was run: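 Overt cytotoxicity is assessed as total protein by sulforhodamine B staining in parallel human skin co-cultures at 24 h after dosing. DMSO serves as negative control and baseline.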

[12] = read-out: Interleukin-1 alpha (IL1a), IL1A (gene 3552); assay: BSK_KF3CT_IL1a: BioMAP Diversity Plus: KF3CT Assay for Interleukin-1 alpha (IL1a) Biomarker Activity (AID 2283070); details: primary human keratinocytes with fibroblasts; actives raise or lower the signal
How it was run: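 Readout is IL-1a level by ELISA, compared bidirectionally with DMSO as baseline. Cells: human keratinocytes co-cultured with foreskin fibroblasts, harvested 24 h post-dose.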

[13] = read-out: Matrix Metallopeptidase 9 (MMP9), MMP9 (gene 4318); assay: BSK_KF3CT_MMP9: BioMAP Diversity Plus: KF3CT Assay for Matrix Metallopeptidase 9 (MMP9) Biomarker Activity (AID 2283074); details: primary human keratinocytes with fibroblasts; actives raise or lower the signal;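 as to AC50: MMP9 protein level quantified by ELISA in the co-culture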
How it was run: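 Values come from bidirectional fitting relative to DMSO of MMP-9 levels, which were measured by ELISA. Measurements were taken 24 h after chemical dosing of a keratinocyte and foreskin fibroblast co-culture.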

[14] = read-out: urokinase plasminogen activator (uPA), PLAU (gene 5328); assay: BSK_KF3CT_uPA: BioMAP Diversity Plus: KF3CT Assay for urokinase plasminogen activator (uPA) Biomarker Activity (AID 2283075); details: primary human keratinocytes with fibroblasts; actives raise or lower the signal
How it was run: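 Values derive from bidirectional fitting against DMSO controls. Keratinocyte/foreskin fibroblast co-cultures received chemical; 24 h later uPA was detected by ELISA, with SRB total-protein staining in parallel wells for overt cytotoxicity.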

CD40, CD40 (gene 958) = assay: BSK_LPS_CD40: BioMAP Diversity Plus: LPS Assay for CD40 Biomarker Activity (AID 2283076); details: primary human HUVEC with PBMC; actives raise or lower the signal
How it was run: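 In the LPS system of human endothelial cells with peripheral blood mononuclear cells, CD40 levels were read by ELISA 24 h post-treatment. Signal changes in either direction were fitted against the DMSO baseline, with parallel SRB protein staining.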

[15] = BSK_LPS_SRB: Viability Assessment in the BioMAP Diversity Plus: LPS Assay (AID 2283079); details: primary human HUVEC with PBMC;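 also: total protein by sulforhodamine B absorbance as a cytotoxicity measure; measured one day after compound addition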
How it was run: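 SRB viability endpoint: cells fixed with 10% TCA, stained with 0.1% SRB, read at 560 nm, 24 h post-dose. HUVEC/PBMC co-culture; signal change in either direction scored relative to DMSO.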

[16] = read-out: Tumor necrosis factor (Homo sapiens) (UniProt P01375); assay: BSK_LPS_TNFa: BioMAP Diversity Plus: LPS Assay for Tumour Necrosis Factor alpha (TNFa) Biomarker Activity (AID 2283085); details: primary human HUVEC with PBMC; actives raise or lower the signal;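 as to AC50: TNFa protein level quantified by ELISA in the co-culture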
How it was run: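 ELISA-based TNFa endpoint in a human endothelial–PBMC co-culture sampled 24 h post-exposure. Curves were fitted in both directions using DMSO as baseline of activity.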

[17] = read-out: Vascular cell adhesion molecule 1 (VCAM1), VCAM1 (gene 7412); assay: BSK_LPS_VCAM1: BioMAP Diversity Plus: LPS Assay for Vascular cell adhesion molecule 1 (VCAM1) Biomarker Activity (AID 2283086); details: primary human HUVEC with PBMC; actives raise or lower the signal
How it was run: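 Measured by ELISA: VCAM-1 in LPS-activated HUVEC/PBMC co-cultures 24 h after treatment. Values reflect bidirectional fitting with DMSO as baseline.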

[18] = BSK_SAg_PBMCCytotoxicity: PBMC Cytotoxicity Assessment in the BioMAP Diversity Plus: SAg Assay (AID 2283093); details: primary human HUVEC with PBMC;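 also: PBMC viability measured as Alamar Blue reduction fluorescence at 546/580 nm; fitted both ways against DMSO so a hit may be loss or gain of signal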;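 as to AC50: PBMC superantigen activated with SEB plus TSST-1 one hour after compound addition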
How it was run: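 Alamar Blue reduction (6 h, 546/580 nm) reports PBMC cytotoxicity after 90 h superantigen activation (SEB, TSST-1; 20 ng/mL final each) with 1 h compound pre-treatment. Gain or loss of signal fitted versus DMSO.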

[19] = read-out: Monokine induced gamma interferon (MIG), CXCL9 (gene 4283); assay: BSK_SAg_MIG: BioMAP Diversity Plus: SAg Assay for Monokine induced gamma interferon (MIG) Biomarker Activity (AID 2283092); details: primary human HUVEC with PBMC; actives raise or lower the signal
How it was run: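 Values reflect bidirectional fitting of ELISA-measured MIG against DMSO vehicle, taken 24 h after dosing of a co-culture of human umbilical vein endothelial cells and peripheral blood mononuclear cells.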

Measured: AC50

Sequence of Tumor necrosis factor (Homo sapiens) (P01375 whole entry, looked up): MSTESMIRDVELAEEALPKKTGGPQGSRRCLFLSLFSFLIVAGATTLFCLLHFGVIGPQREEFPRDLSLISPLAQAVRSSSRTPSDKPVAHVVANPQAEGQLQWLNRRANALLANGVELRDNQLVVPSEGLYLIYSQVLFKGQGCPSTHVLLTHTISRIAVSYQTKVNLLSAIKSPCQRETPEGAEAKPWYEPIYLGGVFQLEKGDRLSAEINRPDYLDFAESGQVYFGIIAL

CC(C)(c1cc(Cl)c(O)c(Cl)c1)c1cc(Cl)c(O)c(Cl)c1
inactive: [1]
active: [2] 28.5 µM | [3] 7.69 µM | [4] 16.5 µM | [5] 11 µM | [6] 14.8 µM | [7] 11.1 µM | [8] 10.5 µM | [9] 6.66 µM | [10] 7.37 µM | [11] 5.15 µM | [12] 9.44 µM | [13] 8.32 µM | [14] 9.27 µM | CD40, CD40 (gene 958) 17.3 µM | [15] 31.7 µM | [16] 31.4 µM | [17] 29.8 µM | [18] 36.3 µM

O=[N+]([O-])c1ccc(Cl)cc1
inactive: all assays above

c1ccc(Nc2ccc3ccccc3c2)cc1
inactive: [1] | [2] | [6] | CD40, CD40 (gene 958) | [15] | [16] | [17] | [19] | [18]
active: [3] 34.9 µM | [4] 30.6 µM | [5] 31.5 µM | [7] 33.3 µM | [8] 30.1 µM | [9] 29.3 µM | [10] 36.3 µM | [11] 36.9 µM | [12] 24.2 µM | [13] 28.3 µM | [14] 30.7 µM

O=C1C=CC(=O)C=C1
inactive: [1] | [2] | [11] | [15] | [19]
active: [3] 11.2 µM and 2.81 µM | [4] 36.3 µM and 12.7 µM | [5] 20 µM and 13.2 µM | [6] 11.2 µM and 28.8 µM | [7] 32.2 µM and 26.5 µM | [8] 19 µM and 12.8 µM | [9] 20 µM and 19.2 µM | [10] 27.8 µM and 24.1 µM | [12] 30.3 µM and 26.4 µM | [13] 20 µM and 11.6 µM | [14] 30.9 µM and 30.6 µM | CD40, CD40 (gene 958) 12.3 µM and 20 µM | [16] 31.7 µM and 18.7 µM | [17] 20 µM | [19] 35.6 µM | [18] 9.09 µM and 7.38 µM

O=C1C(Cl)=C(Cl)C(=O)C(Cl)=C1Cl
inactive: [1] | [11]
active: [2] 28.8 µM | [3] 1.63 µM | [4] 6.62 µM | [5] 12.5 µM | [6] 31.4 µM | [7] 26.8 µM | [8] 11.1 µM | [9] 27.1 µM | [10] 23.7 µM | [12] 20.1 µM | [13] 13.5 µM | [14] 28.5 µM | CD40, CD40 (gene 958) 15.1 µM | [15] 32.2 µM | [16] 30.9 µM | [17] 16.2 µM | [19] 36.2 µM | [18] 15.1 µM

COCC(=O)N(c1c(C)cccc1C)N1CCOC1=O
inactive: all assays above

CC(C)CCCCCCCOP(=O)(Oc1ccccc1)Oc1ccccc1
active: [1] 3.97 µM | [2] 25.7 µM | [3] 3.16 µM | [4] 8.83 µM | [5] 12.8 µM | [6] 11 µM | [7] 20 µM | [8] 5.85 µM | [9] 8.46 µM | [10] 30.3 µM | [11] 25.7 µM | [12] 11.3 µM | [13] 11.2 µM | [14] 20 µM | CD40, CD40 (gene 958) 11.3 µM | [15] 23.7 µM | [16] 30.4 µM | [17] 27.8 µM | [19] 35 µM | [18] 31 µM
